# Results as given in PubChem BioAssay (NCATS).
# Results filed as inconclusive are left out. Entries that show only a call come without a potency. Activity calls are given as the source filed them. Calls come from the whole dose curve; as a rule, active = well fitted cell-killing curve with a large enough effect; inconclusive = small, poorly fitted or top-dose-only effect; inactive = flat fitted curve, though single readings scatter.
# Experiment: Cell Viability - LYMP2-016 (AID 984); note: nearly all actives have a fitted effect of over 55% in size
# Settings: LYMP2-016 lymphoblastoid cell viability, qHTS; series mostly up to 92.2 µM
# From the text: NIH Chemical Genomics Center [NCGC]
# NIH Molecular Libraries Screening Centers Network [MLSCN]
# National Institutes of Environmental Health Sciences [NIEHS]
# National Toxicology Program [NTP]
# We have developed a 1536-well cell-based assay for quantitative high throughput screening (qHTS) against a number of cell lines to determine in vitro cytotoxicity of small molecules. This particular assay uses a human lymphoblastoid cell line (LYMP2-016) purchased from Coriell Institute for Medical Research.
# NCGC Assay Protocol Summary:
# The CellTiter-Glo luminescent cell viability assay (Promega) is a homogeneous method to measure the number of viable cells in culture. The end point readout of this assay is based on quantitation of intracellular ATP, an indicator of metabolic activity, using the luciferase reaction. Luciferase catalyzes the oxidation of beetle Luciferin to oxyluciferin and light in the presence of ATP. The luminescent signal is proportional to amount of ATP present.
# Using the CellTiter-Glo luminescent cell viability assay, the amount of cellular ATP was measured in the lymphoblastoid cell line with complete culture medium following compound treatment for 24 hours. The assay was performed in opaque white Kalypsys 1536-well plates. In the screen, tetraoctylammonium bromide was used as positive control. Library compounds were measured for their ability to cause acute toxicity in the cell line, as reflected by a decrease in intracellular ATP levels, in a concentration-dependent manner. […] AC50 values were determined from concentration-response data modeled with the standard Hill equation.
# qHTS protocol for CellTiter Glo lymphoblastoid cellular assay
# [Step] [Parameter] [Value] [Description]
# 1. Reagent; 5 uL; 2500 lymphoblastoid cells/well
# 2. Time; 5 hr; 37 C incubation
# 4. Controls; 23 nL; Tetraoctylammonium bromide 6.4pM to 92 uM
# 5. Time; 24 hr; 37 C incubation
# 6. Reagent; 5 uL; CellTiter Glo reagent
# 7. Time; 30 min; Room Temperature
# 8. Detection; Luminescence; Viewlux plate reader
# Keywords: cell viability, cytotoxicity, lymphoblastoid cell line, luminescence, NTPHTS, NTPHTS_NCGC, NIEHS, DSSTox, MLSMR, MLSCN, NIH Roadmap, qHTS, NCGC
row,SMILES,Potency
1,CCOCC(=O)O,inactive
2,NS(=O)(=O)O,inactive
3,O=C(O)c1ccc(Cl)c(Cl)c1,inactive
4,C=Cc1ccccn1,inactive
5,CNc1ccc([N+](=O)[O-])cc1,inactive
6,C/C=C(/C)C#N,inactive
7,C1CCCC1,inactive
8,c1ccc(Nc2ccccc2)cc1,inactive
9,CC(=O)c1nccs1,inactive
10,O=C(Cl)c1ccccc1[N+](=O)[O-],inactive
11,CC/C(C)=N/O,inactive
12,NC(=O)CCCCC(N)=O,inactive
13,N#CCc1ccccc1[N+](=O)[O-],inactive
14,CC(C)(C)OC=O,inactive
15,Oc1cccc(Nc2ccccc2)c1,inactive
16,COC(=O)CC#N,inactive
17,O=CNc1ccccc1,inactive
18,CO[Si](CCCNCCC[Si](OC)(OC)OC)(OC)OC,inactive
19,COc1ccc(N=[N+]([O-])c2ccc(OC)cc2)cc1,inactive
20,CCN(Cc1ccccc1)c1ccccc1,inactive

row,SMILES,Potency
1,COC(=O)CS,inactive
2,CCCCCCCCC/C=C/CC1CC(=O)OC1=O (stereo not given),inactive
3,CC(=O)c1ccc([N+](=O)[O-])cc1,inactive
4,CCC(C)(C)C(=O)O,inactive
5,CC(=O)Nc1cccc(N)c1,inactive
6,Cc1ccc(N(C)C)cc1,inactive
7,CNc1ccccc1,inactive
8,O=C(O)c1ccc(C(=O)O)cc1,inactive
9,OC/C(Br)=C(\Br)CO,inactive
10,O=C1OC(=O)c2c(Br)c(Br)c(Br)c(Br)c21,inactive
11,Cc1cccc(C)c1,inactive
12,C1CCC2OC2C1 (stereo not given),inactive
13,CCNS(=O)(=O)c1ccc(C)cc1,inactive
14,Nc1cc([N+](=O)[O-])ccc1C(=O)O,inactive
15,CCCCC(CC)CNCC(CC)CCCC (stereo not given),inactive
16,Cc1ccc(C#N)cc1,inactive
17,CC(C)(C)c1ccc(OCC2CO2)cc1 (stereo not given),inactive
18,CC(=O)c1ccccn1,inactive
19,C=C(C)C(=O)OCC(C)O (stereo not given),inactive
20,CCCCC(CC)C(=O)O (stereo not given),inactive
